Assay results taken from PubChem BioAssay.

How the values were obtained:
[1] = biological target: Tumor necrosis factor receptor superfamily member 10B (Homo sapiens) (UniProt O14763); test: viability loss of caspase-8 NB7 cells with TRAIL – with/without TRAIL, luminescence panel, confirmation (AID 651596); conditions: NB7 neuroblastoma + caspase-8, TRAIL sensitization, NB7 Caspase-8, with TRAIL, mean of runs, at 10 µM, stronger effect = higher value
[2] = as above; conditions: NB7 neuroblastoma + caspase-8, without TRAIL, NB7 Caspase-8, without TRAIL, mean of runs, at 10 µM

Sequence of Tumor necrosis factor receptor superfamily member 10B (Homo sapiens) (O14763 whole entry, looked up): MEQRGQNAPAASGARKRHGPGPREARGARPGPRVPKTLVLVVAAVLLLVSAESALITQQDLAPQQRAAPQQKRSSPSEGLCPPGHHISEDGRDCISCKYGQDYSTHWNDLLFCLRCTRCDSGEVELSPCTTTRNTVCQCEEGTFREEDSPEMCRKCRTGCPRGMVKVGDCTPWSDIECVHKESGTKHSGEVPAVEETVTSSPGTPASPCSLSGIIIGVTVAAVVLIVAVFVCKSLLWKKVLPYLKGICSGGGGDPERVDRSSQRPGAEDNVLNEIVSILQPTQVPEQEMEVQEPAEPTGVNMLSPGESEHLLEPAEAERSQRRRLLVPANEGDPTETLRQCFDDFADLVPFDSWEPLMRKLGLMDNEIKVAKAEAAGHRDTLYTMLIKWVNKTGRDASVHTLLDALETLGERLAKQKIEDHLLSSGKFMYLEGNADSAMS

| Compound | activity [1] [%] | activity [2] [%] |
| --- | --- | --- |
| CN(C)S(=O)(=O)c1ccc(-c2csc(N/N=C/c3ccco3)n2)cc1 | 81 | 77.8 |
| COc1ccc(C2CC(c3ccc(Br)cc3)=NN2C(=O)CSC2=NN3CCCC(=O)N=C3S2)cc1 (stereo not given) | 95.8 | 90.9 |
| Brc1nc(-c2ccccc2)nc(-c2ccccc2)c1Br | 98.9 | 99.2 |
| CC(C)(C)c1ccc(C(=O)O/N=C(\N)Cc2cccs2)cc1 | 98.6 | 77.5 |
| O=C(Nc1cc(S(=O)(=O)N2CCOCC2)ccc1N1CCOCC1)c1ccc([N+](=O)[O-])s1 | 39.1 | 41.4 |
| Cc1ccc2nc(Cl)c(/C=N/Nc3ccc(C(=O)O)cc3)cc2c1 | 90.2 | 86.4 |
| O=C(COC(=O)c1ccccc1C(=O)c1ccc(Cl)c([N+](=O)[O-])c1)NC1CC1 | 98.7 | 99.3 |
| COc1ccc(Cn2c(SCc3ccc(C)cc3)nc3cc(OC)c(OC)cc3c2=N)cc1Cl | 99 | 99.3 |
| COc1ccc(C(=O)Nc2ccccc2C(=O)N/N=C/c2ccncc2)cc1OC | 97.7 | 96.3 |
| Cc1ccccc1C(=O)Nc1nnc(SCC(=O)NCc2ccco2)s1 | 61.1 | 58.2 |
| COc1ccc(C(=O)NNC(=S)NC(=O)/C=C/c2cccs2)cc1 | 36.2 | 42.2 |
| Cc1ccccc1C(=O)O/N=C(\N)Cc1cccs1 | 98 | 96.6 |
| CN(NC(=O)C(C)(C)C)c1nc(-c2ccccc2)nnc1C(F)(F)F | 43.9 | 55.6 |
| C#CC(=O)N(c1cc(OC)ccc1OC)C(C(=O)NC1CCCC1)c1cccs1 (stereo not given) | 98.2 | 98.5 |
| CC(C)CC(/C(O)=C(\C#N)c1nc2ccccc2[nH]1)N1C(=O)c2ccccc2C1=O (stereo not given) | 66.3 | 61.7 |
